{"source": "PubChem BioAssay (Tox21)", "note": "A number with no mark means an inactive call. Calls of active or inactive are those of the source. Calls come from the whole dose curve; as a rule, active = well fitted curve in the direction sought with a large enough effect in the repeat runs; inconclusive = weak or mixed curves; inactive = flat fitted curve, though single readings scatter. % is set by controls: 0 for no effect and ±100 for the full control effect; tags give direction and shape of the fitted curve or compound fluorescence and quenching."}
{"assay": "qHTS assay to test for compound auto fluorescence at 535 nm (green) in HepG2 cells (AID 720675)", "settings": "green autofluorescence 485/535 nm, 1 h; series mostly up to 91.3 µM; fluorescence, % of fluorescein control: at the top concentration"}
{"molecule": "O=C(O)[C@H](O)[C@@H](O)[C@H](O[C@@H]1O[C@H](CO)[C@H](O)[C@H](O)[C@H]1O)[C@H](O)CO", "fluorescence, % of fluorescein control": "0.0584% [at 18.6 µM]"}
{"molecule": "O=C(O)Cc1ccccc1Nc1c(Cl)cccc1Cl", "Potency": "inactive"}
{"molecule": "CC(C)CCCCCOC(=O)CCS", "fluorescence, % of fluorescein control": "-0.0305%"}
{"molecule": "COc1cc(/C=C/c2ccccc2)oc(=O)c1", "fluorescence, % of fluorescein control": "-0.0457% [at 95.7 µM]"}
{"molecule": "CCO[Si](OCC)(OCC)OCC", "fluorescence, % of fluorescein control": "0.0092% [at 95.7 µM]"}
{"molecule": "CCCCC(CC)COC(=O)CCCCC(=O)OCc1ccccc1", "note": "(stereo unspecified)", "fluorescence, % of fluorescein control": "-0.055%"}
{"molecule": "NC(=S)NC(N)=S", "fluorescence, % of fluorescein control": "-0.196%"}
{"molecule": "CC(=O)c1ccc(C(C)=O)cc1", "fluorescence, % of fluorescein control": "0.0665% [at 95.7 µM]"}
{"molecule": "Cc1ccc(C(=O)O)cc1", "fluorescence, % of fluorescein control": "0.0092% [at 95.7 µM]"}
{"molecule": "CCC(CC)(CC(=O)Nc1cccc(/C=C/c2nc(C3CCC3)cs2)c1)C(=O)O", "fluorescence, % of fluorescein control": "0.0286% [at 46 µM]"}
{"molecule": "CCOC(=O)NNc1ccc(N(CC)CC(C)O)nn1", "note": "(stereo unspecified)", "fluorescence, % of fluorescein control": "0.152% [at 46 µM]"}
{"molecule": "C=CC(=O)Nc1cc2c(Nc3ccc(F)c(Cl)c3)ncnc2cc1OCCCN1CCOCC1", "fluorescence, % of fluorescein control": "0.0113% [at 46 µM]"}
{"molecule": "CCN(CC)c1ccc2c(-c3ccc(S(=O)(=O)O)cc3S(=O)(=O)[O-])c3ccc(=[N+](CC)CC)cc-3oc2c1", "fluorescence, % of fluorescein control": "4.61% [at 95.7 µM]"}
{"molecule": "Cc1cccc2cccnc12", "fluorescence, % of fluorescein control": "0.041%"}
{"molecule": "c1ccsc1", "fluorescence, % of fluorescein control": "-0.0099%"}
{"molecule": "O=S(=O)(O)c1ccc(Nc2nc(Nc3ccc(/C=C/c4ccc(Nc5nc(Nc6ccc(S(=O)(=O)O)cc6)nc(N(CCO)CCO)n5)cc4S(=O)(=O)O)c(S(=O)(=O)O)c3)nc(N(CCO)CCO)n2)cc1", "fluorescence, % of fluorescein control": "-0.0221%"}
{"molecule": "CC(C)=CCC1=C(O)c2ccccc2C(=O)C1=O", "fluorescence, % of fluorescein control": "-0.325%"}
{"molecule": "CCCCNS(=O)(=O)c1ccc(C)cc1", "fluorescence, % of fluorescein control": "-0.0528%"}
{"molecule": "CC(CO)Oc1ccccc1", "note": "(stereo unspecified)", "fluorescence, % of fluorescein control": "0.0519% [at 95.7 µM]"}
{"molecule": "C=C(CC)C(=O)c1ccc(OCC(=O)O)c(Cl)c1Cl", "Potency": "inactive"}
{"molecule": "CCC(COC(=O)CCS)(COC(=O)CCS)COC(=O)CCS", "fluorescence, % of fluorescein control": "-0.111%"}
{"molecule": "O=C(O)c1cccc(C(F)(F)F)c1", "fluorescence, % of fluorescein control": "-0.0425%"}
{"molecule": "Nc1ccc(C(=O)O)c(O)c1", "fluorescence, % of fluorescein control": "0.0205% [at 46 µM]"}
{"molecule": "C[C@H]1NCc2cc(-c3ccc4c(=O)c(C(=O)O)cn(C5CC5)c4c3OC(F)F)ccc21", "fluorescence, % of fluorescein control": "0.0745% [at 46 µM]"}
{"molecule": "O=C(Oc1ccccc1)Oc1ccccc1", "fluorescence, % of fluorescein control": "0.0214%"}
{"molecule": "O=[N+]([O-])c1ccc(O)cc1C(F)(F)F", "fluorescence, % of fluorescein control": "-0.0038%"}
{"molecule": "COC(=O)Nc1nc2ccc(C(=O)c3ccccc3)cc2[nH]1", "fluorescence, % of fluorescein control": "0.0492% [at 18.6 µM]"}
{"molecule": "O=C(O)c1cc(=O)c2ccccc2o1", "fluorescence, % of fluorescein control": "0.0106% [at 46 µM]"}
{"molecule": "CC1=Nc2ccccc2C1(C)C", "fluorescence, % of fluorescein control": "0.0921%"}
{"molecule": "CCCCCCCC/C=C\\CCCCCCCCN", "fluorescence, % of fluorescein control": "-0.136% [at 46 µM]"}
{"assay": "qHTS assay to test for compound auto fluorescence at 460 nm (blue) in HEK293 cells (AID 720678); note: potency is the fitted concentration of half-maximal effect", "settings": "blue autofluorescence 405/460 nm; series mostly up to 91.3 µM; fluorescence, % of triamterene: at the top concentration", "procedure,_shortened": "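HEK293 cells (2,000 per well, medium with 10% dialyzed FBS) attached for 4-5 hr at 37C, then received compound and stood overnight at 37C, 5% CO2. Blue fluorescence was read at Ex/Em 405/460 nm and expressed relative to triamterene.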"}
{"molecule": "O=C(O)[C@H](O)[C@@H](O)[C@H](O[C@@H]1O[C@H](CO)[C@H](O)[C@H](O)[C@H]1O)[C@H](O)CO", "fluorescence, % of triamterene": "0.228% [at 18.6 µM]"}
{"molecule": "Cc1c2ccccc2c(C)c2c1ccc1ccccc12", "Potency": "inactive"}
{"molecule": "NC[C@H]1O[C@H](O[C@H]2[C@H](O[C@@H]3O[C@H](CO)[C@@H](O)[C@H]3O)C(O)[C@H](N)C[C@@H]2N)[C@H](N)[C@@H](O)[C@@H]1O", "note": "(stereo partly specified)", "fluorescence, % of triamterene": "-0.0357% [at 18.6 µM]"}
{"molecule": "CC(C)CCCCCOC(=O)CCS", "fluorescence, % of triamterene": "0.108%"}
{"molecule": "COc1cc(/C=C/c2ccccc2)oc(=O)c1", "fluorescence, % of triamterene": "-0.232% [at 95.7 µM]"}
{"molecule": "CCO[Si](OCC)(OCC)OCC", "fluorescence, % of triamterene": "0.0636% [at 95.7 µM]"}
{"molecule": "CCCCC(CC)COC(=O)CCCCC(=O)OCc1ccccc1", "note": "(stereo unspecified)", "fluorescence, % of triamterene": "-0.289%"}
{"molecule": "NC(=S)NC(N)=S", "fluorescence, % of triamterene": "-0.0104%"}
{"molecule": "CC(=O)c1ccc(C(C)=O)cc1", "fluorescence, % of triamterene": "0.0282% [at 95.7 µM]"}
{"molecule": "Cc1ccc(C(=O)O)cc1", "fluorescence, % of triamterene": "0.0037% [at 95.7 µM]"}
{"molecule": "CCC(CC)(CC(=O)Nc1cccc(/C=C/c2nc(C3CCC3)cs2)c1)C(=O)O", "fluorescence, % of triamterene": "0.148% [at 46 µM]"}
{"molecule": "CCOC(=O)NNc1ccc(N(CC)CC(C)O)nn1", "note": "(stereo unspecified)", "fluorescence, % of triamterene": "0.46% [at 46 µM]"}
{"molecule": "C=CC(=O)Nc1cc2c(Nc3ccc(F)c(Cl)c3)ncnc2cc1OCCCN1CCOCC1", "fluorescence, % of triamterene": "0.747% [at 46 µM]"}
{"molecule": "CCN(CC)c1ccc2c(-c3ccc(S(=O)(=O)O)cc3S(=O)(=O)[O-])c3ccc(=[N+](CC)CC)cc-3oc2c1", "fluorescence, % of triamterene": "-0.228% [at 95.7 µM]"}
{"molecule": "Cc1cccc2cccnc12", "fluorescence, % of triamterene": "0.0064%"}
{"molecule": "c1ccsc1", "fluorescence, % of triamterene": "-0.176%"}
{"molecule": "O=S(=O)(O)c1ccc(Nc2nc(Nc3ccc(/C=C/c4ccc(Nc5nc(Nc6ccc(S(=O)(=O)O)cc6)nc(N(CCO)CCO)n5)cc4S(=O)(=O)O)c(S(=O)(=O)O)c3)nc(N(CCO)CCO)n2)cc1", "Potency": "31.6 µM [fluorescent] (active)"}
{"molecule": "CC(C)(C)CC(C)(C)c1ccc(Nc2ccc(C(C)(C)CC(C)(C)C)cc2)cc1", "fluorescence, % of triamterene": "-0.186% [at 3.72 µM]"}
{"molecule": "CC(C)=CCC1=C(O)c2ccccc2C(=O)C1=O", "fluorescence, % of triamterene": "-0.366%"}
{"molecule": "CCCCNS(=O)(=O)c1ccc(C)cc1", "fluorescence, % of triamterene": "0.0132%"}
{"molecule": "C=C(CC)C(=O)c1ccc(OCC(=O)O)c(Cl)c1Cl", "Potency": "inactive"}
{"molecule": "CCC(COC(=O)CCS)(COC(=O)CCS)COC(=O)CCS", "fluorescence, % of triamterene": "0.0088%"}
{"molecule": "O=C(O)c1cccc(C(F)(F)F)c1", "fluorescence, % of triamterene": "-0.34%"}
{"molecule": "O=C(O)CCN(C1(C(=O)NO)CCCC1)S(=O)(=O)c1ccc(Oc2ccc(F)cc2)cc1", "fluorescence, % of triamterene": "-0.0024%"}
{"molecule": "Nc1ccc(C(=O)O)c(O)c1", "fluorescence, % of triamterene": "-0.163% [at 46 µM]"}
{"molecule": "O=C(Oc1ccccc1)Oc1ccccc1", "fluorescence, % of triamterene": "-0.0617%"}
{"molecule": "O=[N+]([O-])c1ccc(O)cc1C(F)(F)F", "fluorescence, % of triamterene": "-0.486%"}
{"molecule": "COC(=O)Nc1nc2ccc(C(=O)c3ccccc3)cc2[nH]1", "fluorescence, % of triamterene": "0.0612% [at 18.6 µM]"}
{"molecule": "O=C(O)c1cc(=O)c2ccccc2o1", "fluorescence, % of triamterene": "-0.0938% [at 46 µM]"}
{"molecule": "CC1=Nc2ccccc2C1(C)C", "fluorescence, % of triamterene": "0.274%"}
{"molecule": "CCCCCCCC/C=C\\CCCCCCCCN", "fluorescence, % of triamterene": "0.0658% [at 46 µM]"}
